Compounds with a hit are over-represented: about 1.5% of the library has one in this group of screens.
VHR inh abs – DUSP3 (human) phosphatase inhibition; recombinant VHR phosphatase, pNPP absorbance; AID 1654; 290,000 tested, 0.52% active; inhibition, % at 13.3 µM; in the data active means inhibition above about 50%
CCHF vOTU inh – blocks the CCHF virus ovarian tumor domain protease; 370,000 tested, 0.55% active; CCHFV vOTU protease, Pep-AMC fluorescence; inhibition, % at 11.5 µM; AID 651958; in the data active means inhibition above about 30%; further: 0% = vehicle wells with enzyme and 100% = no enzyme wells
RecA splice inh – Mtb RecA intein splicing inhibition; cell-free RecA intein splicing, fluorescence; 290,000 tested, 0.75% active; inhibition, % (no concentration beside the values); P9WHJ3; in the data active means inhibition above about 30%;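 further: 0% = vehicle wells and 100% = reference inhibitor control wells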
Target sequence (P9WHJ3 whole entry, looked up, canonical isoform): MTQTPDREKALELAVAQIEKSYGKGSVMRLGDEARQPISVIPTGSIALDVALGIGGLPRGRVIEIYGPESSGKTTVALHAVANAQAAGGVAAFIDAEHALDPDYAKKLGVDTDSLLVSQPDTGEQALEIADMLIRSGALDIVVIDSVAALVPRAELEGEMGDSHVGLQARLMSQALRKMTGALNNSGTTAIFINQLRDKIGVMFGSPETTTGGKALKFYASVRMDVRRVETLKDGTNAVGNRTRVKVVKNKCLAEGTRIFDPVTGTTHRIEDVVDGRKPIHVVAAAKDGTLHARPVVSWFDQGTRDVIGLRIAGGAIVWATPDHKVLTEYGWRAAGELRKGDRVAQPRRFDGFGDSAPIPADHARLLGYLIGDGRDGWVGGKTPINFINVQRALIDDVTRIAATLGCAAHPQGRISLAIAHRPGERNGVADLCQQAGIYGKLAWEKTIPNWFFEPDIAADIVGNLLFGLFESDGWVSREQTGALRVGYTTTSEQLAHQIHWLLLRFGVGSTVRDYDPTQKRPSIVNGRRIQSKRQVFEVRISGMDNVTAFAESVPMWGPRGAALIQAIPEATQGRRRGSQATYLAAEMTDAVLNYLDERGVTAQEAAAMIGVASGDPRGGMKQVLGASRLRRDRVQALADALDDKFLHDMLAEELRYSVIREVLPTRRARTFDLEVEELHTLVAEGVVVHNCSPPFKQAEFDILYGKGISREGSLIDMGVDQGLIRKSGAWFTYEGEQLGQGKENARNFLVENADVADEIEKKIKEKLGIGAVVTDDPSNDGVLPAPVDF
SARS 3CLpro inh – SARS-CoV 3CLpro protease inhibition; P0C6X7; recombinant SARS-CoV 3CLpro, quenched FRET peptide cleavage; inhibition, % at 6 µM; 290,000 tested, 0.14% active; in the data active means inhibition above about 12%
Starred values were filed as active, the others as inactive; nt = not tested or not shown.

SMILES	VHR inh abs	CCHF vOTU inh	RecA splice inh	SARS 3CLpro inh
Cc1cccc(-c2nc3c(c(SCC(=O)N4CCOCC4)n2)COC(C)(C)C3)c1	59.8*	0.3	4.3	-0.6
Cc1nn(-c2ccccc2)c2nc(=O)n(-c3ccccc3)cc12	55.9*	-0.1	-0.1	-2.4
CCC1=NNc2cccc3c(OC)ccc1c23	54.0*	nt	24.3	-1.8
Cc1ccc(S(=O)(=O)N2CCC(c3nc4c(nnn4Cc4ccccc4)c(=O)[nH]3)CC2)cc1	22.5	15.9	2.2	0.0
CCOc1ccc(S(=O)(=O)NNS(=O)(=O)c2ccc(C)cc2C)cc1	1.4	-19.1	-1.7	-3.7
CCCSc1nnc(Sc2nnnn2-c2ccccc2)s1	-28.6	2.7	47.1*	7.2
CCC1CCCCN1CCCNC(=O)c1nn(C)c2c1CS(=O)(=O)c1ccccc1-2 (stereo not given)	7.1	3.8	-1.2	-2.0
COc1ccc(Cn2c(NC(=O)c3ccccc3)nc(Cc3ccccc3)c2-c2ccccc2)c(OC)c1	nt	1.0	nt	nt
N#CCSc1ccc(-c2nc3ccccc3[nH]2)cn1	9.1	10.4	5.1	2.4
CCN(CC)CCN(Cc1cc2cc3c(cc2[nH]c1=O)OCO3)C(=S)NCCCN(C)C	51.7*	-43.8	-4.8	-1.1
O=C(NC(=S)N1CCN(c2ccc([N+](=O)[O-])cc2)CC1)c1ccco1	53.0*	-12.2	2.9	1.5
CC(=O)Nc1ccc(NCc2cccs2)cc1	-4.9	-1.5	-0.6	-4.5
CNc1ccc(-c2cccc(CO)c2)cn1	nt	-125.0	nt	nt
CCOC(=O)C1CCN(S(=O)(=O)c2cccc3nonc23)CC1	-3.9	-8.5	1.8	-1.0
CCOC(=O)[C@]12CCCC=C1N(CCCOC)C(=O)[C@@H]2CC(=O)NCc1cccs1	nt	0.5	nt	nt
Cc1cccn2c(=O)nc(SCC(=O)NCc3ccc(F)cc3)nc12	nt	0.7	5.2	nt
CC(=O)Nc1ccc(C(=O)NC(C)c2ccc(-n3ccnc3)cc2)cc1 (stereo not given)	53.3*	16.4	1.8	-1.9
C[C@H](OC(=O)NCc1ccc(C(F)(F)F)cc1)[C@@H]1O[C@@]2(C)CCC[C@@H]1O2	nt	1.4	nt	nt
Cc1ccc2c(c1)c1c(n2CC(O)Cn2c(C)nc3ccccc32)CCCC1 (stereo not given)	-18.5	4.3	2.4	0.2
Cc1[nH]n(-c2ccccc2)c(=O)c1/C=N/N1C(=O)c2ccc3c4c(ccc(c24)C1=O)CC3	51.3*	7.6	11.6	2.5
O=C(CCc1ccccc1)NC1(Cc2ccccc2)CCN(CCCc2ccccc2)C1=O (stereo not given)	nt	9.1	nt	nt
Cc1cccc(C)c1Nc1nnc(SCC(=O)NC(=O)c2cccn2C)s1	51.3*	-6.5	9.1	1.3
COC(=O)c1[nH]c2c(c1C)C(=O)CC(c1cc(OC)c(OC)c(OC)c1)C2 (stereo not given)	52.0*	5.7	-3.2	-1.5
c1ccc(-c2nnsc2-c2ncc[nH]2)cc1	20.4	-17.6	-1.1	4.5
CCCNC(=O)C1CCN(c2ccc(S(=O)(=O)N3CCOCC3)cc2Cl)CC1	57.3*	14.2	0.8	3.8
SMILES	VHR inh abs	CCHF vOTU inh	RecA splice inh	SARS 3CLpro inh
N#C/C(=C\c1ccccc1)C(=O)NC1CC1	53.0*	-12.5	-0.1	-0.7
CC(C)(C)OC(=O)N1CC=C2C(C#N)=C(N)C(C#N)(C#N)[C@H](c3cccnc3)[C@H]2C1	8.3	-29.0	nt	-4.0
CCOC(=O)Cn1cc(/C=N/NC(=O)CC#N)c2ccccc21	-4.9	-10.1	52.2*	-1.6
COc1cc(C2C(C#N)=C(N)Oc3n[nH]c(-c4cccs4)c32)cc(OC)c1O (stereo not given)	6.7	-2.8	10.9	-2.3
O=C(CSC1=NCCS1)Nc1ccc(S(=O)(=O)NC2CCCCC2)cc1	42.2	4.5	42.3*	-0.9
Cc1nn(Cc2ccccc2)c(C)c1NC(=O)c1cc(-c2ccco2)on1	52.9*	7.2	-1.6	-2.4
OCCCCNCc1ccc(OCc2ccccc2Cl)cc1	14.4	-2.3	3.0	3.1
CCN(CC)C(=O)C1=C(C)N(CCC2=CCCCC2)C(=O)C(CC(=O)NCc2cccs2)C1 (stereo not given)	nt	8.9	nt	nt
N#CC1=C(N)Oc2n[nH]c(-c3cccs3)c2C1c1ccoc1 (stereo not given)	14.6	8.4	84.8*	-0.7
O=C(Oc1ccc2ccc(O)cc2c1)C1CCCCC1	22.5	16.7	-0.3	5.2
Cn1c(=O)c2c(-c3ccncc3)c3c(nc2n(C)c1=O)-c1ccccc1C3=O	nt	nt	nt	1.4
Cc1c(C)n(C)c2ccc(C(=O)NCCCN3CCCCC3C)cc12 (stereo not given)	77.6	-8.6	0.2	-3.1
CC1CCCC(C)N1CCCNC(=O)c1ccc2c(c1)NC(=O)c1ccccc1S2 (stereo not given)	57.7*	17.7	-4.2	-3.4
COc1ccc(S(=O)(=O)N(C)CC(=O)N2CCCC2)cc1OC	53.3*	2.2	-2.5	-3.4
CCCN1CCCc2cc(CN)ccc21	43.8	99.9*	7.4	-4.0
Cc1[nH]n(-c2ccccc2)c(=O)c1/C=C1/C=c2ccccc2=N1	-2.4	11.4	34.5*	3.3
CC(NC(=O)CN1CCN(c2ccccc2F)CC1)c1ccccc1 (stereo not given)	29.3	0.4	0.9	0.8
CCOc1cc(/C=C(/C#N)C(=O)Nc2ccc(O)cc2)cc(Br)c1O	-23.9	5.8	60.5*	3.4
O=C1Nc2ccccc2C1(O)C/C(=N/O)c1ccccc1 (stereo not given)	19.0	-6.6	6.7	-1.8
CCc1nnc(NC(=O)CCC(=O)N2CCN(Cc3ccc(C)cc3C)CC2)s1	55.6*	4.8	-0.6	-1.1
CC(C)(C)NC(=O)CN(C(=O)CCC(=O)Nc1nccs1)c1ccc(F)c(Cl)c1	53.0*	7.8	0.5	-3.5
Cc1[nH]nc2c1C(c1ccc(-c3ccc(Cl)cc3)o1)C(C#N)=C(N)O2 (stereo not given)	-11.3	-2.1	67.8*	5.4
COc1cc(/C=C(\C#N)C(=O)NC2CCCCC2C)ccc1OS(=O)(=O)c1ccc(C)cc1 (stereo not given)	22.7	5.0	55.5*	5.9
O=C(CSC1=NCCS1)Nc1ccc(S(=O)(=O)N2CCCCCC2)cc1	28.0	8.8	33.0*	1.6
O=C(Nc1ccccc1)Nc1cccc(-c2nnco2)c1	53.0*	-2.5	9.1	-8.1
SMILES	VHR inh abs	CCHF vOTU inh	RecA splice inh	SARS 3CLpro inh
COc1ccc(S(=O)(=O)N(C)CC(=O)N2CCN(C)CC2)cc1Cl	52.8*	3.5	-2.6	2.4
Cc1ccc(C(=O)N/C(=C\c2cccs2)C(=O)NCC2CCCO2)cc1C (stereo not given)	5.4	-14.1	4.3	-2.6
CCC(C(=O)N1CCN(Cc2ccc3c(c2)OCO3)CC1)n1c(=O)[nH]c2ccccc2c1=O (stereo not given)	51.2*	12.1	-2.7	-0.4
CCOC(=O)c1c(S(=O)(=O)NCCCc2ccco2)c(C)n(C)c1C	51.3*	11.5	-0.3	-1.1
COc1ccc(N2C(=NC(=O)C3CCCO3)SC3CS(=O)(=O)CC32)cc1 (stereo not given)	55.6*	0.2	3.3	-1.7
CCn1cc(/C=c2/sc3n(c2=O)C2c4ccccc4OC(C)(N=3)C2C(=O)OC)c(C)n1 (stereo not given)	52.7*	-1.5	-1.7	5.4
Cc1nc(C)c(C(=O)N(c2ccc(F)cc2)C(C(=O)NCC2CCCO2)c2ccccc2)s1 (stereo not given)	1.1	3.9	0.7	-2.2
O=C(c1ccco1)N1CCN(c2cc(C(F)(F)F)nc3ncnn23)CC1	51.7*	0.1	0.3	1.7

Assay outcomes as filed in PubChem.
